The results in this text go back to PubChem BioAssay (Tox21).

The structures appear in SMILES notation. Results filed as inconclusive are left out. The source made the active and inactive calls. Unless noted, calls follow the shape of the full dose curve.

The nature of experiment [1]: Nuclear factor erythroid 2-related factor 2/antioxidant responsive element (Nrf2/ARE) small molecule agonists: qHTS cell viability counter screen in human keratinocytes (AID 1919968; active = well fitted curve in the direction sought with a large enough effect in the repeat runs; an effect the other way counts as inactive or inconclusive; also: nearly all actives have a fitted effect of over 55% in size; also: potency is read from the fitted curve at half-maximal effect). An outline of the steps:
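Parallel cytotoxicity read: KeratinoSens HaCaT cells, compound treatment 23 h, viability by CellTiter-Fluor fluorescence 1 h post-reagent.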
(In general: qHTS replaces the single test concentration by a dilution series.)

The nature of experiment [2]: Nuclear factor erythroid 2-related factor 2/antioxidant responsive element (Nrf2/ARE) small molecule agonists: luciferase reporter gene qHTS assay in human keratinocytes (AID 1919969). Also: nearly all actives have a fitted effect of over 35% in size. Also: potency is read from the fitted curve at half-maximal effect. Background: In a reporter assay the amount or activity of a reporter protein is the signal.
The target in experiment [3] is Gonadotropin-releasing hormone receptor (Homo sapiens) (UniProt P30968). Kind of experiment: Human gonadotropin-releasing hormone receptor (GnRHR) small molecule agonists, calcium flux assay in GnRHR-HEK293 cells (AID 1920063). Also: nearly all actives have a fitted effect of over 35% in size. The method, boiled down:
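Calcium flux, agonist mode, human GnRHR stably integrated in HEK293; dye 1 h at 37 C before compound; Ex/Em=480/540 kinetic read, 3 min; 15 concentrations, triplicate.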
For orientation: A change in cytosolic calcium serves as a functional read-out for many receptors and channels.

For experiment [4], the target named is KiSS-1 receptor (Homo sapiens) (UniProt Q969F8). Kind of experiment: Human kisspeptin (KISS1R) small molecule agonists, calcium flux assay in KISS1R-HEK293 cells (AID 1920064; active = well fitted curve in the direction sought with a large enough effect in the repeat runs; an effect the other way counts as inactive or inconclusive). An outline of the steps:
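Triplicate 15-concentration series were applied to dye-loaded human KISS1R HEK293 cells, and agonist-evoked calcium fluorescence was captured for 3 min.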

Experiment [5] in a line: G protein-coupled receptor (GPCR) small molecule agonists, calcium flux assay: HEK293 wild type cell line counter screen (AID 1920065). The method, boiled down: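 Non-specific calcium responders were flagged by adding DMSO-dissolved compounds to dye-loaded cells and reading 480/540 nm fluorescence each second for 3 min; ATP served as positive control.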
The nature of experiment [6]: p53 small molecule agonists, cell-based qHTS assay with rat liver microsomes (AID 1963578). The method, boiled down: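 Agonist mode in p53RE-bla reporter cells, with compounds co-incubated 16 h at 37 C alongside 0.5 mg/mL rat liver microsomes and 0.5 mg/mL NADPH (final), followed by a 2 h LiveBLAzer detection step.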
The nature of experiment [7]: p53 small molecule agonists, cell-based qHTS assay with human liver microsomes: qHTS cell viability counter screen (AID 1963579). Also: nearly all actives have a fitted effect of over 45% in size. Also: potency is read from the fitted curve at half-maximal effect. The method, boiled down: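 Metabolically activated exposure: compounds, human liver microsomes and NADPH (0.5 mg/mL final apiece) were added to p53RE-bla cells seeded 5 h earlier, left 16 h at 37 C, and then assessed for viability by CellTiter-Glo luminescence.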

Experiment [8] can be described thus: p53 small molecule agonists, cell-based qHTS assay with rat liver microsomes: qHTS cell viability counter screen (AID 1963580). Also: nearly all actives have a fitted effect of over 45% in size. The method, boiled down: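 Cytotoxicity counter screen: intracellular ATP read by CellTiter-Glo luminescence in the p53 reporter wells. HCT-116 p53RE-bla cells were treated for 16 h at 37 C alongside rat liver microsomes and NADPH, each 0.5 mg/mL final.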

The nature of experiment [9]: p53 small molecule agonists, cell-based qHTS assay: qHTS cell viability counter screen (AID 1963581). Also: nearly all actives have a fitted effect of over 45% in size. Also: potency is read from the fitted curve at half-maximal effect. The method, boiled down:
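Multiplexed with the reporter read, a CellTiter-Glo step (30 min, room temperature) gauges ATP-based viability of HCT-116 p53RE-bla cells after 16 h compound incubation at 37 C.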

Experiment [10] is described as follows: p53 small molecule agonists, cell-based qHTS assay (AID 1963582; active = well fitted activation curve with a large enough effect in the signal ratio in the repeat runs, not every such curve was filed as active; the % refers to the signal ratio; also: potency is read from the fitted curve at half-maximal effect). The method, boiled down:
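Beta-lactamase reporter cells (p53RE-bla) treated with compounds for 16 h at 37 C; FRET substrate, 2 h, room temperature; fluorescence intensity.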

Experiment [11] deals with 5-hydroxytryptamine receptor 2A (Homo sapiens) (UniProt P28223). Kind of experiment: 5-hydroxytryptamine receptor 2A (HTR2A) small molecule antagonists, cell-based qHTS assay (AID 1963586). Also: nearly all actives have a fitted effect of over 45% in size. The method, boiled down: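 CHO cells stably expressing human HTR2A were plated for 18 h at 37 C, then loaded with calcium dye for 1 h. Compounds were preincubated 5 min at room temperature before DOI (4 nM solution) was added. Kinetic fluorescence was read for 3 min.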
Sequence of 5-hydroxytryptamine receptor 2A (Homo sapiens) (P28223 whole entry, looked up): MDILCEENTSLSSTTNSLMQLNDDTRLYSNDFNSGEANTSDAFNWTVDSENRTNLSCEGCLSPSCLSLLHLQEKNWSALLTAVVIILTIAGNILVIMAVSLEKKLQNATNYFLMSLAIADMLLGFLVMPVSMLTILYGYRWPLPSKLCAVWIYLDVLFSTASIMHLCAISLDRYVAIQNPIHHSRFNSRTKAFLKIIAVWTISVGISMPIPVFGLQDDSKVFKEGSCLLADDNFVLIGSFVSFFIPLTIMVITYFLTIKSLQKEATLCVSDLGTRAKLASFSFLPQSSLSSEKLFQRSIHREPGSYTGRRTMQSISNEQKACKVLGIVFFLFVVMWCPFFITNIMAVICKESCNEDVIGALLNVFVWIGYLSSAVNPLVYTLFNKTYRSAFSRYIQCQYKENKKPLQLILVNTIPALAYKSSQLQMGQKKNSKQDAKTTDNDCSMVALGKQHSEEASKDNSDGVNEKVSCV

Experiment [12] shares this target. Kind of experiment: 5-hydroxytryptamine receptor 2A (HTR2A) small molecule agonists, cell-based qHTS assay (AID 1963587). Also: nearly all actives have a fitted effect of over 30% in size. An outline of the steps:
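Kinetic calcium-flux fluorescence (2 min, 1 sec intervals) after compound addition in agonist mode. HTR2A-CHO cells were cultured 18 h, then dye-loaded 1 h at 37 C.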

In experiment [13] the target is Muscarinic acetylcholine receptor M1 (Homo sapiens) (UniProt P11229). Kind of experiment: Cholinergic receptor muscarinic 1 (CHRM1) small molecule antagonists, cell-based qHTS assay (AID 1963588). Also: nearly all actives have a fitted effect of over 40% in size. The method, boiled down: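 Compounds were tested at 15 concentrations in three independent runs. Dye-loaded CHRM1-CHO cells were exposed 5 min at room temperature before stimulation by acetylcholine added at 50nM. Intracellular calcium was read kinetically on FDSS for 3 min.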
Sequence of Muscarinic acetylcholine receptor M1 (Homo sapiens) (P11229 whole entry, looked up): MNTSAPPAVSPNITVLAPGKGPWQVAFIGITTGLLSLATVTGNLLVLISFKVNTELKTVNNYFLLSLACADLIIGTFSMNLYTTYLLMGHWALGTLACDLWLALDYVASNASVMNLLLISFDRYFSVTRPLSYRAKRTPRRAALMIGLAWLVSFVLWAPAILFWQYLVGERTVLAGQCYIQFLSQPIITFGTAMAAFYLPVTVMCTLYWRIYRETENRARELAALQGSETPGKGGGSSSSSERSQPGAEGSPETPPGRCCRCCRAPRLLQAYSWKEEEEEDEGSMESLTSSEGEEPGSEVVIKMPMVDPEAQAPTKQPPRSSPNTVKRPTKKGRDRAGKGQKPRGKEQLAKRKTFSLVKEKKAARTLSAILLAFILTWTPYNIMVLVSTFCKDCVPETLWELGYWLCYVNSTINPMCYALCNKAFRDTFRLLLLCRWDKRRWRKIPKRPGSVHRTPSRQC

Experiment [14] shares this target. Description: Cholinergic receptor muscarinic 1 (CHRM1) small molecule agonists, cell-based qHTS assay (AID 1963589). Also: nearly all actives have a fitted effect of over 35% in size. An outline of the steps: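 qHTS, 15-point titration, 3 independent runs: compounds pin-transferred onto dye-loaded CHRM1-CHO cells (human M1), calcium fluorescence followed every second to detect agonism.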
Experiment [15] in a line: cAMP Responsive Elements (CRE) small molecule agonists, cell-based qHTS assay (AID 1963590). An outline of the steps: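 Quantitative HTS for CRE agonists: HEK 293T CRE-bla cells, overnight plating, 3 h compound incubation at 37 C/5% CO2, then 2 h room-temperature LiveBLAzer B/G FRET substrate loading.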
Experiment [16] in a line: cAMP Responsive Elements (CRE) small molecule antagonists, cell-based qHTS assay (AID 1963591; active = well fitted inhibition curve with a large enough effect in the signal ratio in the repeat runs, not every such curve was filed as active; the % refers to the signal ratio; also: potency is read from the fitted curve at half-maximal effect). An outline of the steps: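 Fluorescence intensity from cleaved LiveBLAzer B/G substrate (2 h, room temperature) quantified CRE-bla activity in HEK 293T cells exposed 3 h to compound with 0.25 uM final NKH477.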
In experiment [17] the target is Beta-2 adrenergic receptor (Homo sapiens) (UniProt P07550). Kind of experiment: Adrenergic beta2 receptor (ADRB2) small molecule antagonists, cell-based qHTS assay (AID 1963592). Also: series mostly up to about 92 µM; nearly all actives have a fitted effect of over 50% in size. An outline of the steps: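 Assay format: CHO-ADRB2 cells, 18-20hr seeding at 37C/5% CO2, then compound plus 1nM isoproterenol agonist mix for 0.5hr RT. Homogeneous time-resolved fluorescence cAMP detection after 1hr, expressed as 665/615 nm ratio.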
Sequence of Beta-2 adrenergic receptor (Homo sapiens) (P07550 whole entry, looked up): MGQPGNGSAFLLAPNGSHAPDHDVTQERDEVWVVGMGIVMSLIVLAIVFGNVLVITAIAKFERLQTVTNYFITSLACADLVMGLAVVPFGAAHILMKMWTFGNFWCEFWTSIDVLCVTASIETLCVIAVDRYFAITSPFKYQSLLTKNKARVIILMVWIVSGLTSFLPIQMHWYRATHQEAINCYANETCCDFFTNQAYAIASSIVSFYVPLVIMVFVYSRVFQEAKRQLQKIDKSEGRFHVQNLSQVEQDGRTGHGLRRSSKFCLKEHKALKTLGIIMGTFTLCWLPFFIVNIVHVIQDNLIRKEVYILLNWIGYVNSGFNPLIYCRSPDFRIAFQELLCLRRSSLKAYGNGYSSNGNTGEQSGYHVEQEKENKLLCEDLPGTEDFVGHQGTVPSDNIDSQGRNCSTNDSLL

For experiment [18] the target is unchanged. Kind of experiment: Adrenergic beta2 receptor (ADRB2) small molecule agonists, cell-based qHTS assay (AID 1963593).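 Also: CHO cells stably overexpressing human ADRB2.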 The method, boiled down:
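CHO cells stably over-expressing ADRB2 were plated overnight at 37C, then dosed with compounds plus a stimulation mix containing 100uM IBMX and 25uM Ro-20-1724 for 0.5hr at room temperature. cAMP was measured by HTRF competition, 1hr.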

Experiment [19] has as its target D(2) dopamine receptor (Homo sapiens) (UniProt P14416). Description: Dopamine D2 receptor (DRD2) small molecule agonists, cell-based qHTS assay (AID 1963594). Also: nearly all actives have a fitted effect of over 35% in size. An outline of the steps:
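cAMP accumulation in DRD2-HEK293 cells measured by HTRF after 1 h detection; compounds added 10 min before NKH477 (200nM […]) forskolin-analogue stimulation, 30 min at room temperature, with Ro20-1724 present at 0.1 mM final.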

Experiment [20] shares this target. Kind of experiment: Dopamine D2 receptor (DRD2) small molecule antagonists, cell-based qHTS assay (AID 1963595; active = well fitted inhibition curve with a large enough effect in the signal ratio in the repeat runs, with a control signal flat; the % refers to the signal ratio). An outline of the steps: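 Readout: HTRF cAMP, cAMP-d2 competing with cellular cAMP for anti-cAMP cryptate, read after 1 h. Cells: DRD2-HEK293. Conditions: 0.1 mM Ro20-1724, 12 nM quinpirole, 200 nM NKH477, 30 min RT.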

Sequence of Gonadotropin-releasing hormone receptor (Homo sapiens) (P30968 whole entry, looked up): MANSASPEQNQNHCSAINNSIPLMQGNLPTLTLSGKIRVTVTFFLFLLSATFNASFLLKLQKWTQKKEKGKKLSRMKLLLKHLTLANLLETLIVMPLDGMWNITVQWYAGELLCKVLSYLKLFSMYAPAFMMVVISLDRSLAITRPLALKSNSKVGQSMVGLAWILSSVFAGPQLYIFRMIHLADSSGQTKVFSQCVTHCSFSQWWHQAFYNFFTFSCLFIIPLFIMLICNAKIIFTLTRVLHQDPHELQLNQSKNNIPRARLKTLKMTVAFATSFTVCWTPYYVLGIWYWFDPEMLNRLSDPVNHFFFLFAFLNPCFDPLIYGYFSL
Sequence of D(2) dopamine receptor (Homo sapiens) (P14416 whole entry, looked up): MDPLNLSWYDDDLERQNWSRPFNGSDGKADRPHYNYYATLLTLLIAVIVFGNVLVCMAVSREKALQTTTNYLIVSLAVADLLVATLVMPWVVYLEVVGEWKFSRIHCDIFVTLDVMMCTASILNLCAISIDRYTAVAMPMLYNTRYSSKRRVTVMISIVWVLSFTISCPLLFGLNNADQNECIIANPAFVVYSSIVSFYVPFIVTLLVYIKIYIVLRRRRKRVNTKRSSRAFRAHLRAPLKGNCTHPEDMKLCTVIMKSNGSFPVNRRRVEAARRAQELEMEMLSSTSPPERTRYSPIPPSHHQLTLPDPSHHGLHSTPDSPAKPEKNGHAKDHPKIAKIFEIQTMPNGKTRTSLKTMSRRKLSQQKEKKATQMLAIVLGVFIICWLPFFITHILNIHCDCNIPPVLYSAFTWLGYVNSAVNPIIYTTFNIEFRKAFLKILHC
Sequence of KiSS-1 receptor (Homo sapiens) (Q969F8 whole entry, looked up): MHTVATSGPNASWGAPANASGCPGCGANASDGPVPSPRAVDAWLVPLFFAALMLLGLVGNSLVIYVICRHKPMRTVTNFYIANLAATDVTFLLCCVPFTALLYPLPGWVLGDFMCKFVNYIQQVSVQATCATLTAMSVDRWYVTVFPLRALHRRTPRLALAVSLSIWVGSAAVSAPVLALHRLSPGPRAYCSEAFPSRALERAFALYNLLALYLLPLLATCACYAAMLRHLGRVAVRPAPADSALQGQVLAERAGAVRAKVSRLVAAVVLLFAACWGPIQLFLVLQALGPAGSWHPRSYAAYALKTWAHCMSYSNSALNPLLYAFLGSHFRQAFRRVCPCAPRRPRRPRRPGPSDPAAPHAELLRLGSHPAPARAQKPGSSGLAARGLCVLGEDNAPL

`CCCCCC/C=C\CCCCCCCC(=O)O`: the Potency entry in experiment [1], in experiment [2], in experiment [3], in experiment [4], in [5] and in experiment [6] was “inactive” each time. The Potency entry in experiment [7], in experiment [8], in [9], in [10], in experiment [11] and in [12] was “inactive” in each case. Besides, the Potency result in experiment [13], in experiment [14], in experiment [15], in experiment [16], in experiment [17] and in experiment [18] was “inactive” throughout. Further, the Potency result in experiment [19] and in experiment [20] was “inactive” throughout.
Turning to `C=CC(=O)OCC(C)OCC(C)OCC(C)OC(=O)C=C` (configuration not stated), the results for the Potency in experiment [1] and in experiment [2] were 61100 nM (active) and 24300 nM (active), respectively. The Potency entry in experiment [3], in experiment [4], in [5], in [9], in [11] and in experiment [12] was “inactive” in each case. The Potency result in [13], in experiment [17], in experiment [19] and in experiment [20] was “inactive” throughout.
Take `CC(=O)Oc1ccc(C2(c3ccc(OC(C)=O)cc3)Oc3ccccc3NC2=O)cc1`: the Potency entry in experiment [1], in [2], in experiment [3], in [4], in [5] and in experiment [6] was “inactive” throughout. Also, the Potency result in experiment [11], in [12], in experiment [14], in [15], in experiment [17] and in experiment [19] was “inactive” each time. Further, the Potency in [10] was 4460 nM (active).
On to `CC1=CCCC(C)(C)C12CCC(C)O2` (configuration not stated), for which the Potency entry in experiment [1], in [2], in experiment [3], in experiment [4], in [5] and in [7] was “inactive” throughout. Moreover, the Potency entry in [8], in experiment [9], in experiment [10], in experiment [12], in [13] and in [14] was “inactive” in each case. The Potency entry in experiment [16], in experiment [17] and in experiment [19] was “inactive” in each case.
As for `Cc1cc(C)c(C)c(C)c1`, the Potency entry in [1], in experiment [2], in experiment [3], in experiment [4], in experiment [5] and in experiment [7] was “inactive” in each case. In addition, the Potency entry in experiment [8], in experiment [9], in experiment [10], in experiment [11], in [12] and in experiment [13] was “inactive” in each case. The Potency entry in experiment [14], in [15], in [16], in experiment [19] and in [20] was “inactive” in each case.
In the case of `CC[C@]1(O)C[C@H]2CN(CCc3c([nH]c4ccccc34)[C@@](C(=O)OC)(c3cc4c(cc3OC)N(C=O)[C@H]3[C@@](O)(C(=O)OC)[C@H](OC(C)=O)[C@]5(CC)C=CCN6CC[C@]43[C@@H]65)C2)C1`, the Potency result in experiment [1], in experiment [3], in [4], in experiment [5], in experiment [6] and in experiment [18] was “inactive” each time. The Potency result in [20] is “inactive”. Further, the Potency in [2] was 596 nM (active).
In the case of `C[Si](C)(C)C`, the Potency result in [1], in experiment [2], in [3], in [4], in experiment [5] and in experiment [7] was “inactive” in each case. The Potency entry in experiment [9], in experiment [10], in experiment [12], in experiment [13], in experiment [14] and in experiment [15] was “inactive” each time. Besides, the Potency result in [16] and in experiment [20] was “inactive” each time.
As to `Nc1ccc(N)c2ccccc12`, the Potency in experiment [1] was 27300 nM (active); in experiment [2] it was 7690 nM (active). For the same molecule, the Potency result in experiment [3], in experiment [4], in experiment [5], in experiment [6], in experiment [10] and in [13] was “inactive” each time. For the same molecule, the Potency entry in experiment [15], in [16] and in experiment [20] was “inactive” throughout.
Consider `CC(C)C[C@H](NC(=O)[C@H](Cc1ccccc1)NC(=O)c1cnccn1)B(O)O`, for which the Potency in [1] is 596 nM (active); in [2], 42.2 nM (active); in experiment [7], 890 nM (active); in experiment [9], 707 nM (active); in experiment [10] it was 14.1 nM (active); in [16] it was 944 nM (active). Moreover, the Potency result in experiment [3], in experiment [4], in [5], in experiment [11], in experiment [12] and in experiment [13] was “inactive” throughout. Moreover, the Potency result in [14], in [15], in [17], in experiment [19] and in experiment [20] was “inactive” each time.
